Laboratory results as given in PubChem BioAssay AID1159580 (chemical genetic matrix, 2015).
“And” between values parts separate entries of the source, which are not always exact repeats. Equal values may be shown once. Hit rate of the full screen: of about 5,500 compounds, about 2,000 (36%) were called active. Roughly 18% stayed inconclusive and do not appear here. No stated cut-off is given here; in the data, active means normalized growth mostly below about 0.91 (no sharp cut-off); inconclusive means no clear call, values can overlap the other calls; inactive means mostly above about 0.92. Some of the results follow.

Test: chemical genetic growth profiling, strain panel (AID 1159580);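 further: tested at 20 µM; growth read once vehicle control cultures reached saturation at 30 °C; 1 = growth at the plate median or of vehicle wells; lower values mean less growth of the strain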
Conditions: S. cerevisiae deletion strains, growth OD

Measured: normalized growth

CC[C@@]1(C2O[C@@H](C3O[C@@](O)(CC)[C@H](C)C[C@@H]3C)C[C@@H]2C)CC[C@H]([C@]2(C)CCC3(C[C@H](O)[C@@H](C)[C@@H]([C@H](C)[C@@H](OC)[C@H](C)C(=O)O)O3)O2)O1 (stereo not given in full)
inactive: locus YAL013W, strain DEP1, active compounds read low 0.998 | locus YAL021C, strain ccr4, active compounds read low 0.924 | locus YAL030W, strain snc1, active compounds read low 1.03 | locus YBL061C, strain skt5, active compounds read low 1.04 | locus YBR009C, strain hhf1, active compounds read low 1.02 | locus YBR021W, strain FUR4, active compounds read low 1.05 | locus YBR023C, strain chs3, active compounds read low 1.03 | locus YBR171W, strain sec66, active compounds read low 0.974 | locus YBR229C, strain ROT2, active compounds read low 1.03 | locus YBR231C, strain swc5, active compounds read low 1.06 | locus YBR279W, strain paf1, active compounds read low 1.03 | locus YCL011C, strain gbp2, active compounds read low 0.991 | locus YCL016C, strain dcc1, active compounds read low 1.02 | locus YCL029C, strain bik1, active compounds read low 0.982 | locus YCL069W, strain vba3, active compounds read low 0.998 | locus YCR088W, strain abp1, active compounds read low 0.966 | locus YDL005C, strain med2, active compounds read low 1.06 | locus YDL035C, strain GPR1, active compounds read low 1.04 | locus YDL040C, strain nat1, active compounds read low 1.03 | locus YDL074C, strain BRE1, active compounds read low 0.994 | locus YDL101C, strain DUN1, active compounds read low 0.99 | locus YDL134C, strain PPH21, active compounds read low 1.05 | locus YDL185W, strain tfp1, active compounds read low 0.96 | locus YDL192W, strain arf1, active compounds read low 0.999 | locus YDR001C, strain nth1, active compounds read low 0.972 | locus YDR069C, strain doa4, active compounds read low 1.03 | locus YDR101C, strain arx1, active compounds read low 1.01 | locus YDR159W, strain sac3, active compounds read low 1.02 | locus YDR162C, strain NBP2, active compounds read low 1.01 | locus YDR195W, strain ref2 1.04 | locus YDR297W, strain sur2, active compounds read low 1.04 | locus YDR318W, strain mcm21, active compounds read low 0.98 | locus YDR334W, strain swr1, active compounds read low 0.987 | locus YDR335W, strain msn5, active compounds read low 1.02 | locus YDR388W, active compounds read low 1.01 | locus YDR392W, strain spt3, active compounds read low 1.08 | locus YDR502C, strain sam2, active compounds read low 0.983 | locus YEL003W, strain gim4, active compounds read low 1 | locus YEL037C, strain rad23, active compounds read low 1.01 | locus YEL061C, strain CIN8 (second series), active compounds read low 1.01 | locus YEL061C, strain CIN8, active compounds read low 0.99 | locus YER015W, strain faa2, active compounds read low 1.01 | locus YER016W, strain bim1, active compounds read low 1.01 | locus YER110C, active compounds read low 1.01 | locus YER111C, strain swi4, active compounds read low 1.04 | locus YER155C, strain BEM2 (second series), active compounds read low 1.08 | locus YER155C, strain BEM2, active compounds read low 0.999 | locus YER167W, strain BCK2, active compounds read low 0.992 | locus YFR010W, strain ubp6, active compounds read low 1.02 | locus YGL078C, strain dbp3, active compounds read low 0.994 | locus YGL086W, strain mad1, active compounds read low 1 | locus YGL167C, strain pmr1, active compounds read low 1.05 | locus YGL173C, strain kem1, active compounds read low 1.04 | locus YGL227W, strain vid30, active compounds read low 1 | locus YGL240W, strain doc1, active compounds read low 1.04 | locus YGL248W, strain PDE1, active compounds read low 0.991 | locus YGL253W, strain hxk2, active compounds read low 0.983 | locus YGR078C, strain PAC10, active compounds read low 0.994 | locus YGR135W, strain pre9, active compounds read low 0.971 | locus YGR252W, strain gcn5, active compounds read low 0.976 | locus YHR013C, strain ard1, active compounds read low 1.03 | locus YHR027C, strain rpn1, active compounds read low 1.05 | locus YHR030C, strain SLT2, active compounds read low 1.01 and 0.966 | locus YHR079C, strain IRE1 (second series), active compounds read low 0.991 | locus YHR079C, strain IRE1, active compounds read low 0.956 | locus YHR094C, strain hxt1, active compounds read low 1.02 | locus YHR129C, strain ARP1, active compounds read low 1 | locus YHR142W, strain chs7, active compounds read low 0.966 | locus YHR200W, strain rpn10, active compounds read low 0.986 | locus YIL066C, strain RNR3, active compounds read low 1 | locus YIL073C, strain SPO22, active compounds read low 0.915 | locus YIL125W, strain kgd1, active compounds read low 0.993 | locus YIR030C, strain dcg1, active compounds read low 1 | locus YJL092W, strain hpr5, active compounds read low 0.973 | locus YJL095W, strain BCK1 (second series), active compounds read low 1.04 | locus YJL095W, strain BCK1, active compounds read low 0.972 and 0.975 | locus YJL115W, strain asf1, active compounds read low 1.02 | locus YJL134W, strain LCB3, active compounds read low 1.01 | locus YJL154C, strain vps35, active compounds read low 0.963 | locus YJL164C, strain tpk1, active compounds read low 0.993 | locus YJL166W, strain qcr8, active compounds read low 1.04 | locus YJL168C, strain set2, active compounds read low 1.03 | locus YJL187C, strain SWE1 (second series), active compounds read low 0.98 | locus YJR043C, strain POL32, active compounds read low 1.05 | locus YJR066W, strain TOR1, active compounds read low 0.941 | locus YKL009W, strain mrt4, active compounds read low 1 | locus YKL068W, active compounds read low 0.998 | locus YKL085W, strain MDH1 (second series), active compounds read low 0.942 | locus YKL085W, strain MDH1, active compounds read low 0.942 | locus YKL160W, strain elf1, active compounds read low 1.01 | locus YKL190W, strain CNB1, active compounds read low 0.981 | locus YKR001C, strain vps1, active compounds read low 1.03 | locus YKR026C, strain gcn3, active compounds read low 0.979 | locus YKR091W, strain srl3, active compounds read low 0.999 | locus YLL001W, strain dnm1, active compounds read low 1.02 | locus YLL026W, active compounds read low 1 | locus YLL041C, strain sdh2, active compounds read low 1.01 | locus YLR027C, strain aat2, active compounds read low 0.995 | locus YLR039C, strain RIC1, active compounds read low 1.32 | locus YLR058C, strain SHM2, active compounds read low 0.989 | locus YLR102C, strain apc9, active compounds read low 1.02 | locus YLR113W, strain HOG1, active compounds read low 0.947 | locus YLR221C, strain rsa3, active compounds read low 0.988 | locus YLR258W, strain gsy2, active compounds read low 1.03 | locus YLR262C, strain YPT6, active compounds read low 1.07 | locus YLR268W, strain sec22, active compounds read low 0.987 | locus YLR320W, strain mms22, active compounds read low 1.02 | locus YLR330W, strain CHS5, active compounds read low 0.994 | locus YLR342W, strain FKS1 (second series), active compounds read low 1.05 | locus YLR342W, strain FKS1, active compounds read low 1.01 | locus YLR357W, strain rsc2, active compounds read low 1.01 | locus YLR370C, strain arc18, active compounds read low 0.979 | locus YLR371W, strain rom2, active compounds read low 1.01 | locus YLR384C, strain iki3, active compounds read low 1.05 | locus YLR418C, strain cdc73, active compounds read low 0.993 | locus YML016C, strain PPZ1, active compounds read low 0.996 | locus YML032C, strain rad52, active compounds read low 1.01 | locus YML120C, strain ndi1, active compounds read low 1.01 | locus YML124C, strain tub3, active compounds read low 1.01 | locus YMR058W, strain fet3, active compounds read low 1.01 | locus YMR078C, strain ctf18, active compounds read low 1.02 | locus YMR125W, strain sto1, active compounds read low 0.982 | locus YMR129W, active compounds read low 0.999 | locus YMR205C, strain PFK2, active compounds read low 1.01 | locus YMR223W, strain ubp8, active compounds read low 0.983 | locus YMR263W, strain SAP30, active compounds read low 0.967 | locus YMR307W, strain GAS1, active compounds read low 1.23 | locus YNL067W, strain RPL9B, active compounds read low 0.959 | locus YNL071W, strain lat1, active compounds read low 1.01 | locus YNL128W, strain TEP1, active compounds read low 0.956 | locus YNL153C, strain GIM3, active compounds read low 0.997 | locus YNL183C, strain NPR1, active compounds read low 0.941 | locus YNL209W, strain ssb2, active compounds read low 1.05 | locus YNL233W, strain BNI4, active compounds read low 1 | locus YNL248C, strain rpa49, active compounds read low 1.03 | locus YNL250W, strain rad50, active compounds read low 0.998 | locus YNL271C, strain bni1, active compounds read low 1.01 | locus YNL298W, strain CLA4, active compounds read low 0.993 | locus YNL307C, strain MCK1, active compounds read low 1.05 | locus YNL322C, strain KRE1 (second series), active compounds read low 0.962 | locus YNL322C, strain KRE1, active compounds read low 0.99 | locus YNR049C, strain mso1, active compounds read low 0.985 | locus YNR052C, strain pop2, active compounds read low 0.988 | locus YOL012C, strain htz1 1.01 | locus YOL147C, strain pex11, active compounds read low 1.01 | locus YOR001W, strain rrp6, active compounds read low 1.02 | locus YOR061W, strain CKA2, active compounds read low 1 | locus YOR069W, strain VPS5, active compounds read low 1 | locus YOR070C, strain gyp1, active compounds read low 1.03 | locus YOR080W, strain dia2, active compounds read low 1.03 | locus YOR083W, strain WHI5, active compounds read low 1.01 | locus YOR136W, strain idh2, active compounds read low 0.99 | locus YOR144C, strain elg1, active compounds read low 1.01 | locus YOR184W, strain ser1, active compounds read low 0.977 | locus YOR231W, strain MKK1, active compounds read low 0.974 | locus YOR265W, strain rbl2, active compounds read low 1.04 | locus YOR290C, strain snf2, active compounds read low 0.978 | locus YOR316C, strain cot1, active compounds read low 1.01 | locus YPL051W, strain arl3, active compounds read low 1.01 | locus YPL055C, strain LGE1, active compounds read low 1.01 | locus YPL078C, strain atp4, active compounds read low 1.05 | locus YPL106C, strain sse1, active compounds read low 1.08 | locus YPL240C, strain hsp82, active compounds read low 1.04 | locus YPL241C, strain CIN2, active compounds read low 1.01 | locus YPL256C, strain CLN2, active compounds read low 0.993 | locus YPR119W, strain clb2, active compounds read low 1.02 | locus YPR141C, strain kar3, active compounds read low 0.993 | locus YPR163C, strain tif3, active compounds read low 1.05 | locus YPR167C, strain met16, active compounds read low 0.991 | strain wtn01, active compounds read low 0.99
